NPSR antag = antagonists of human neuropeptide S receptor cAMP signaling. Q6W5P4. CHO-NPSR cells, cAMP TR-FRET, antagonist mode. Potency, µM (titrated, usually from 38.3 µM), hits mostly inhibitors. actives 1% (n = 220,000). AID 1461; also: nearly all actives have a fitted effect of over 50% in size
GALK inh = galactokinase (human) inhibition; actives 0.007% (n = 270,000); P51570; Purified GALK, Kinase-Glo residual ATP luminescence; Potency, µM (highest dose often 57.5 µM), most hits filed as inhibitors
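Human GALK (5 nM) with 35 uM ATP and 100 uM galactose in 20 mM HEPES pH 8.0, 5 mM MgCl2, 60 mM NaCl, 1 mM DTT, 0.01% BSA. After 1 h at room temperature, leftover ATP was read by Kinase-Glo Plus luminescence.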
TrxR1 substrate = rat thioredoxin reductase 1 substrate activity | purified TrxR1 substrate turnover, NADPH consumption readout | actives 0.01% (n = 390,000) | AID 588456 | Potency, µM (series often up to 114 µM) | O89049; also: nearly all actives have a fitted effect of over 50% in size
Target sequence (O89049 whole entry, looked up): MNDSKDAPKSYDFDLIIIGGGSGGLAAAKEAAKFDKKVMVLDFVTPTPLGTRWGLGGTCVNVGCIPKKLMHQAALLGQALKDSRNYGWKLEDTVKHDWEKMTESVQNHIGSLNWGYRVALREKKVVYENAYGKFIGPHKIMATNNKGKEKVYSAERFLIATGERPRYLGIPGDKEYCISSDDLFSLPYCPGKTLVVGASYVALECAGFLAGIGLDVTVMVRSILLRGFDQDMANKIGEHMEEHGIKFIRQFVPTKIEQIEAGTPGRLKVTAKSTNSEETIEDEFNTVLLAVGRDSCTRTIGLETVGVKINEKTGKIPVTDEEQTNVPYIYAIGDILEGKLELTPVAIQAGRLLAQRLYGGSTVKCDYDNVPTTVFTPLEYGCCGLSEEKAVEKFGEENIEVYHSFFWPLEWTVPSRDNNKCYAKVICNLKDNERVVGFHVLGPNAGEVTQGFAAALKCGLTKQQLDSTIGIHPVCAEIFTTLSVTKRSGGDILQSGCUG
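Rat TrxR1, dispensed at 90 nM, was prereduced with 400 uM NADPH (final) for 5 min at ~22 deg C, then incubated with compound 15 min before 400 uM selenite. A first-read NADPH fluorescence drop versus no-compound background flagged substrates.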
rTrxR1 inhibitor = rat TrxR1 inhibition; Potency, µM (doses to about 114 µM), usual class: inhibitors; recombinant rTrxR1, NADPH fluorescence consumption, selenite substrate; actives 1% (n = 390,000); also: nearly all actives have a fitted effect of over 65% in size
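Rat TrxR1 (90 nM in the dispensed reagent) was pre-reduced with 400 uM NADPH for 5 min at room temperature, then incubated with compound for 15 min. After 400 uM selenite was added, NADPH fluorescence (Ex 340/Em 450 nm) was followed for 8 min.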
Hits are given with their value; - = inactive; ? = inconclusive; . = no result given; ! = a repeat was not active; [ ] = another dose, or the depositor's remark. Shown are actives, neighbours in structure and some others; about 1.2% of the full set was active somewhere. Calls follow the shape of the dose curve; as a rule, active = well fitted curve in the direction sought with a large enough effect; inconclusive = small, poorly fitted or top-dose-only effect, or another doubt; inactive = no such curve, though single readings can be large; an effect the other way counts as inactive or inconclusive.

SMILES	NPSR antag	GALK inh	TrxR1 substrate	rTrxR1 inhibitor
Clc1cccc[n+]1CCc1ccccc1	.	.	-	44.7µM
CCOC(=O)c1cc(C)sc1/N=C/C1C(=O)CCCC1=O	-	-	-	-
COc1ccc(C(C)=O)cc1COc1cccnc1[N+](=O)[O-]	.	-	-	-[0.0914 µM]
COc1cc(O)c(C(CCN2CCN(c3ccccc3)CC2)c2cc(OC)c(OC)c(OC)c2)c(OC)c1 (stereo unspecified)	5µM	-	-	-
Cc1ccc(/C=C2/C(=O)N(c3ccccc3)C(=S)N2C)o1	-	-	-	20µM
CCOc1cc(/C=C(\C#N)C(=O)Nc2ccc(C)cc2)ccc1OCc1cc(=O)n2nc(CC)sc2n1	.	.	-	-
CCOC(=O)N1CCN([N+]([O-])=NOc2cc(O/N=[N+](\[O-])N(CC)CC)c([N+](=O)[O-])cc2[N+](=O)[O-])CC1	.	.	-	13µM
CCOC(=O)c1c(-c2ccc(C)o2)csc1NC(=O)COC(=O)c1cccs1	?	-	-	?
CCc1cccc2c(C(O)c3c[nH]c4ccccc34)c[nH]c12 (stereo unspecified)	.	.	-	-
Cc1ccc(/C=C/C(=O)c2ccc(O)cc2)cc1	-	-	-	-
O=C1CCC[C@@H]2CC(N(Cc3cc4ccccc4s3)c3ccccc3)C[C@@H]3CCN1[C@H]23 (stereo partly specified)	.	.	-	-
CN(C)CCN(C(=O)CCS(=O)(=O)c1ccccc1)c1nc2cc3c(cc2s1)OCO3	.	-	-	-
Cc1c(C(=O)NCc2ccc(F)cc2)oc2ccc(S(=O)(=O)N3CCCCC3)cc12	.	.	-	-
Cc1cc(C)c2nccc(/C=C/c3ccc(N(C)C)cc3)c2c1	.	.	-	-
C=CCn1c(SCC(=O)NC2CCCC2)nc2scc(-c3ccco3)c2c1=O	-	-	-	35.5µM
S=C(NCCCc1cnc[nH]1)NCCCN(Cc1ccc(Cl)cc1)c1ncc(Br)cn1	.	.	-	-
O=C(O)c1cccc(-n2cccc2/C=C/[N+](=O)[O-])c1	-	-	-	10µM
O=c1c(C(c2ccc(F)cc2)c2c(O)nc3n(c2=O)CCS3)c(O)nc2n1CCS2	-	-	-	13µM
C=CCOC(=O)C1=C(C)NC(SCC)=C(C#N)C1c1ccc(Cl)cc1 (stereo unspecified)	10µM	-	-	-
Cc1c(NS(=O)(=O)c2ccccc2)cc(Cl)c(O)c1C	-	-	-	25µM
Cn1c(=O)c2nc(NCc3ccccc3)sc2n(C)c1=O	.	.	-	-
CCOc1ccc(Sc2cc(C(=O)NCCc3ccc(OC)c(OC)c3)c3ccccc3n2)cc1	.	.	-	-
COc1ccc(OC)c(NC(=O)N2CC3CCCN3c3ccccc32)c1 (stereo unspecified)	.	.	-	-
O=C(CN1C(=O)C(=O)N(Cc2ccco2)C1=O)c1c[nH]c2ccccc12	-	.	-	14.1µM
Cc1ccc(Cl)c2c1N[C@@H](c1ccc(C(=O)O)cc1)[C@H]1CC=C[C@@H]21	.	.	-	-
SMILES	NPSR antag	GALK inh	TrxR1 substrate	rTrxR1 inhibitor
CCN(CC)CCCNC(=O)c1cn(CC)c2cc(N3CCN(C(=O)c4ccco4)CC3)c(F)cc2c1=O	.	-	-	71µM
Cc1[nH]c2ccc(C(=O)NCCc3ccccc3Cl)cc2c1C	.	.	-	-
Cc1cccc(CN2C(=O)N/C(=C/c3cc(C)n(-c4cc(C)ccn4)c3C)C2=O)c1	16µM	-	-	?
O=C1c2ccccc2C(=O)N1OS(=O)(=O)c1ccc(F)cc1	.	-	-	-
COc1ccc(-c2cc3ccc(OC(C)C(=O)O)cc3oc2=O)cc1 (stereo unspecified)	.	-	-	71µM
C=CS(=O)(=O)c1sc(Cl)c(N2CCOCC2)c1[N+](=O)[O-]	?	-	-	0.316µM
COc1ccc(Cl)c(Cn2cnc3c(cnn3C(C)(C)C)c2=O)c1	.	.	-	-
Cc1ccccc1/C=C/C(=O)c1ccc([N+](=O)[O-])o1	.	.	-	3.5µM
Cc1c(Cl)sn(-c2ccc(Cl)cc2)c1=O	2.5µM	-	-	5µM
O=C(NC1CCCCCC1)C1CCN(C(=O)N2CCOc3ccc(Cl)cc32)CC1	.	.	-	-
C=C(CN(C)C)C(=O)c1cc(OC)c(OC)cc1OC	.	.	-	1.78µM
O=C(O)CCc1ccc2ccccc2c1	.	.	-[0.0914 µM]	-
CNC(=S)Nc1ccc(-c2nc3ccc(C)cc3s2)cc1	-	-	-	-
COc1cc2c(cc1OC)C(c1ccc(-c3ccc(Cl)cc3Cl)o1)=NCC2	7.9µM	-	-	-
Cc1oc(-c2ccccc2)nc1CS(=O)CC(=O)NC1CCCCCC1 (stereo unspecified)	.	-	-	32µM
FC(F)(F)C1=Nc2cccc3cccc(c23)N1	.	.	-	40µM
CCOC(=O)N1CCN(/[N+]([O-])=N/Oc2ccc(C(F)(F)F)cc2[N+](=O)[O-])CC1	.	.	-	-
COc1ccc(N2CCN(Cc3nc4c(c(=O)n(C)c(=O)n4C)n3C(C)C)CC2)cc1	.	.	-	-
CCOC(=O)c1cc(C#N)c(=S)[nH]c1C	-	-	-	7.9µM
CN(C(=O)CSc1nc2ccc(NC(=O)COc3ccccc3Cl)cc2s1)c1ccccc1	.	.	-	-
CCC(=O)OC1(C(=O)CCl)[C@@H](C)C[C@H]2[C@@H]3CCC4=CC(=O)C=C[C@]4(C)[C@@]3(F)[C@@H](O)C[C@@]21C (stereo partly specified)	.	.	-	-
O=S(=O)(CC(CN1CCCC1)N1CCCC1)c1ccc2ccccc2c1 (stereo unspecified)	-	-	-	8.9µM
CCn1c(SCC(=O)N/N=C/C(C)=C/c2ccco2)nnc1-c1ccccc1	-	-	-	?
CCCC(=O)O[C@]1(C(=O)CCl)[C@@H](C)C[C@H]2[C@@H]3CCC4=CC(=O)C=C[C@]4(C)[C@@]3(F)C(=O)C[C@@]21C	3.2µM	-	-	-
CN(CC(=O)Nc1cccc(Cl)c1)S(=O)(=O)c1ccc2c(c1)n(C)c(=O)c(=O)n2C	.	-	-	25µM
SMILES	NPSR antag	GALK inh	TrxR1 substrate	rTrxR1 inhibitor
Cc1ccccc1NC(=O)c1ccc([N+](=O)[O-])o1	-	-	-	-
O=C(Oc1ccc(Cl)c2cccnc12)c1ccco1	3.98µM	-	-	-
COc1ccc(C2NC(=O)NC(O)(C(F)(F)F)C2C(=O)c2ccccc2)cc1OC (stereo unspecified)	-	-	-	28µM
CCOC(=O)c1c(-c2ccc(C)cc2)csc1NC(=O)c1cc(=O)c2ccc(C)cc2o1	.	.	-	-
N#CC(C#N)=C1c2cc(S(=O)(=O)NCCO)ccc2-c2ccc(S(=O)(=O)NCCO)cc21	-	-	-	3.5µM
CCOc1ccc(Nc2oc(-c3ccc(COc4ccccc4C)o3)nc2C#N)cc1	.	.	-	-
N#Cc1ccc(CSc2nnc(Cc3cccs3)n2Cc2ccco2)cc1	-	-	-	39.8µM
O=C1CCCC2=C1C(c1cccc(O)c1)C1=C(N2)c2ccccc2C1=O (stereo unspecified)	-	-	-	79µM
CCOC(=O)c1c(C)oc2c1c(C(c1ccccc1)N1CCOCC1)c(O)c1ccccc12 (stereo unspecified)	?	-	-	-
Cc1cc(C)nc(SCc2cc(=O)c(OC(=O)c3ccc(Cl)c([N+](=O)[O-])c3)co2)n1	-	-	-	?
CCCC(=O)C1=C(N(C)c2ccccc2)CC(C)(C)CC1=O	.	-	-	-
O=C(O)c1cccc(Nc2cc(Cl)c3nonc3c2[N+](=O)[O-])c1	-	-	-	1.4µM
Cc1ccc2occ(/C=N/NC(=O)[C@@H](N)Cc3ccccc3)c(=O)c2c1	-	.	-	-
CCOc1ccc2cc(C#N)c(SCC(=O)NC(C)CC)nc2c1 (stereo unspecified)	6.31µM	-	.	.
COC1=CC(=O)c2c(ccc3ncnc(N)c23)C1=O	.	.	79µM	?

Screens as filed in PubChem.
